Rows were chosen to be rich in hits. Some 21% of all compounds tested hit in one or more screens of this group.
NS1 function inh = inhibitors of influenza NS1 protein function. 270,000 tested, 0.4% active. Potency, µM (top dose mostly 46.1 µM), inactives show top-dose activity, positive = more growth; calls by dose curve; further: potency means the concentration at half of the fitted maximal effect; actives are rising curves; nearly all actives have a fitted effect of over 50% in size
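A cell-based growth assay was used: compounds that relieve NS1-induced slow growth of budding yeast raise OD600. Assay medium was yeast nitrogen base with ammonium sulphate and -URA supplement, pH 6.0, with 2% galactose.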
Pf growth 96h = P. falciparum growth inhibition at 96 hours; P. falciparum luciferase reporter growth, 96 h; Potency, µM (series often up to 28.7 µM), for the others: top-dose activity change, negative = inhibition, usual class: inhibitors; 320,000 tested, 6.9% active; AID 504834; further: potency means the concentration at half of the fitted maximal effect; on the % scale 0 is the no-effect control and ±100 the full control effect
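Cell-based qHTS: luciferase-tagged P. falciparum in erythrocytes (2% hematocrit, 0.05% parasitemia final) incubated with compounds for 96 hours, 37 C, 5% CO2; luciferase detection reagent then added and luminescence measured.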
Shiga inhibitor = blocks Shiga toxin action in Vero cells. 290,000 tested, 9.2% active. AID 2315. Vero cells, Shiga toxin protein synthesis inhibition reporter. inhibition, % at 38.7 µM; in the data active means inhibition mostly above about 28%, no sharp cut-off; inactive means mostly below about 43%; further: 0% is about no effect
CHX counter = affects cycloheximide protein synthesis inhibition readout, counter-screen; cell reporter, cycloheximide protein synthesis inhibition counterscreen; max response, %; 300,000 tested, 12% active; AID 2314; in the data active means max response mostly above about 13%, no sharp cut-off; inactive means mostly below about 14%; further: read at 38.3 µM for the half of the compounds with a filed dose; 0% is about no effect
Pf growth 48h = inhibits P. falciparum growth in the first generation, 48 h | P. falciparum luciferase growth in erythrocytes, 48 h | Potency, µM (doses to about 28.7 µM), for the others: at the top dose activity change, negative = inhibition, most hits filed as inhibitors | 310,000 tested, 5.9% active; further: potency means the concentration at half of the fitted maximal effect; on the % scale 0 is the no-effect control and ±100 the full control effect
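Luciferase-expressing P. falciparum in infected erythrocytes (2% hematocrit, 0.1% parasitemia final) in RPMI 1640/0.5% Albumax were exposed to compound for 48 hours at 37 C, 5% CO2; growth read as luminescence.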
* = called active by the depositor; ? = inconclusive; nt = not tested or not shown; ! = repeats disagree. Unless noted, the call rests on the fitted dose curve; in most records, active means well fitted inhibition curve with a large enough effect; inconclusive means small, poorly fitted or top-dose-only effect, or another doubt; inactive means no such curve, though single readings can be large or run the other way.

SMILES	NS1 function inh	Pf growth 96h	Shiga inhibitor	CHX counter	Pf growth 48h
O=C(Nc1ccc(Cl)cc1Cl)c1ccc(Br)o1	-35%	?	78*	44*	42%
C=CCN(c1ccccc1)S(=O)(=O)c1cccc(C(=O)NCC(c2cccs2)N2CCOCC2)c1 (stereo not drawn)	nt	?	nt	nt	10µM*
CC(CCc1ccccc1)NC(=O)c1cccc(F)c1 (stereo not drawn)	-10%	-14%	8	4	5%
COc1ccc(OC)c(CNC(=O)C2CCC(=O)N(CCCN3CCCC3=O)C2)c1 (stereo not drawn)	3%	9%	-5	0	-2%
CC(=O)c1ccc(S(=O)(=O)N(C)CCCC(=O)N(C)Cc2c(F)cccc2Cl)cc1	-1%	12µM*	-3	-7	?
CCCC(=O)Nc1nnc(SCC(=O)N2CCCCC2)s1	13%	7%	-4	-4	7%
O=C(Nc1cnn(C23CC4CC(CC(C4)C2)C3)c1)c1cnn2cccnc12	-33%	16%	90*	64*	82%
CC(C)c1ccc(OCc2ccc(C(=O)N3CCCC3)o2)cc1	-51%	41%	155*	111*	1%
CCN1/C(=C2/OC(=S)N(C)C2=O)Sc2ccccc21	-7%	100%	3	-4	87%
CCN(CC)c1ccc(/C=N/NC(=O)c2c[nH]c3ccccc23)cc1	-5%	-13%	40*	35*	?
CCc1ccc(NS(=O)(=O)c2ccc3oc(=O)ccc3c2)cc1	-31%	-13%	37	-4	9%
O=c1[nH]c(/C(Cl)=C/c2cccc(C(F)(F)F)c2)nc2cc(Cl)ccc12	6%	14%	-7	-5	13%
Cc1ccc(N2C(=N)SCC2=O)cc1Cl	-9%	?	-8	4	-13%
COc1ccc(NC(=O)CCNC(=O)c2ccco2)cc1Cl	-5%	14%	-6	-3	0%
Cc1c(C(=O)NC2CCCc3ccccc32)oc2ccc(S(=O)(=O)N3CCCCC3)cc12 (stereo not drawn)	11%	1.9µM*	-3	-3	?
CCc1cc(=O)oc2cc(C)cc(OCC(=O)NCCc3c[nH]c4ccccc34)c12	-19%	2.6µM*	-5	-4	1.9µM*
COc1ccc(/C=C2/N=C(SCC(=O)Nc3cc(C)on3)N(c3ccccc3)C2=O)cc1	-2%	29%	-12	-2	30%
CCCn1c(/N=C/c2ccccc2O)nc2ccccc21	-3%	?	-12	-1	43%
COc1ccc(-c2cc(C(=O)N3CCCC3)c3ccccc3n2)cc1	-30%	3.7µM*	45*	36*	72%
COCCNC(=O)[C@@]1(C)C=C[C@@H](Cc2ccccc2)N1C(=O)c1ccccc1	-11%	-15%	28*	21*	?
CC(=O)Oc1ccccc1C(=O)Nc1ccccc1C(=O)N1CCCCC1	7%	?	28	-3	?
Clc1ccc(-c2nc3cc(CN4CCCCC4)ccc3o2)cc1	-1%	10%	54*	36*	19%
NCCCCCc1cn([C@@H](CO)C(=O)NCCCCCCCCCCC(=O)N2CCNCC2)nn1	nt	2%	nt	nt	?
N#Cc1ccc(NC(=O)Nc2ccc(Oc3ccc(NC(=O)Nc4ccc(C#N)cc4)cc3)cc2)cc1	18%	?	27	6	1.7µM*
CC1CN(C(=O)COC(=O)c2ccc(N(C)C)cc2)CC(C)O1 (stereo not drawn)	7%	23%	19	0	10%
SMILES	NS1 function inh	Pf growth 96h	Shiga inhibitor	CHX counter	Pf growth 48h
COc1ccccc1OCc1ccc(C(=O)NN)o1	4%	0%	42*	19*	0%
O=C1SC(SCc2ccccc2)=N/C1=C\c1ccco1	-4%	nt	48*	24	8%
CC(C)(C)c1ccc(OCc2ccc(C(=O)NN)o2)cc1	3%	80%	116*	71*	39%
O=C(CSc1nc2cc(C(=O)O)ccc2c(=O)n1-c1ccc(F)cc1)Nc1ccc(F)c(F)c1F	14%	?	10	1	nt
Cc1cc(C(=O)NN=C(Cc2ccccc2)Cc2ccccc2)c(C)o1	16%	-8%	84*	29*	-27%
COc1cc(NC(C)C(=O)N2CC(C)OC(C)C2)cc(OC)c1 (stereo not drawn)	0%	nt	-21	-4	4.7µM*
C/C(=N\NC(=O)c1ccncc1)c1ccc(NC(=O)c2ccc(Cl)cc2)cc1	9%	47%	97*	57*	-20%
CC1=C(c2ccccc2)SC2=NCCN21	3%	-4%	-15	-3	40%
COc1ccc(CC(=O)NNC(=O)COc2ccc3ccccc3c2)cc1	-17%	1.7µM*	-10	-2	20%
CCc1cccc(NC(=O)c2ccc(CNc3c(N4CCCC4)c(=O)c3=O)cc2)c1	1%	?	7	-2	?
CC1CCCN(C(=O)NC2CC(=O)N(c3ccc4c(c3)OCCO4)C2)C1 (stereo not drawn)	nt	6%	nt	nt	?
CCCCOc1cccc(C(=O)Nc2ccc(NC(=O)c3ccco3)cc2)c1	3%	195%	-18	-2	13%
O=C(Nc1ncc(Cc2cccc(Cl)c2)s1)C1CCCO1 (stereo not drawn)	-4%	101%	116*	69*	111%
O=c1c(Cl)c(N2CCN(S(=O)(=O)c3ccccc3)CC2)cnn1-c1ccccc1	-1%	166%	-8	6	0%
C/C(=N\Nc1cccc2ccccc12)c1c(O)n(Cc2ccccc2)c(=O)[nH]c1=O	22%	?	-4	1	15µM*
CCOC(=O)c1c[nH]c2c3c(ccc2c1=O)CCCC3	4%	?	45	22*	0.33µM*
CCN(CC)c1ccc(/C=N/NC(=O)c2cnccn2)cc1	nt	?	108*	42*	310%
O=C(COc1ccccc1)Nc1ncn[nH]1	-2%	102%	46*	21*	40%
COc1ccc2c(CC(=O)OCC(=O)c3ccc(F)cc3)coc2c1	6%	50%	7	-4	12%
O=C(CSc1nc2ccccc2o1)N1CCCC1	-5%	42%	9	13	nt
COc1cc(/C=C(\C#N)C(=O)Nc2ccc3c(c2)OCCO3)ccc1O	-49%	2%	51*	33*	59%
COc1ccc(-c2cc3c(=O)n(CC(=O)NCc4ccc(C)cc4)ncn3n2)cc1	-6%	92%	10	2	4%
N#CC1=C(SCC(=O)Nc2ccccc2)NC(=O)CC1c1ccc(O)cc1 (stereo not drawn)	-1%	5.9µM*	54	0	nt

Source: PubChem BioAssay
